Screening results as filed in PubChem.
In the library only some 3.5% were active in any assay of this set; here they are far more common.
Pf apPOL block: Pf-apPOL DNA polymerase inhibition; Recombinant Pf-apPOL, molecular beacon fluorescence, 1.5 h; inhibition, % at 10 µM; 210,000 tested, 0.25% active; AID 1794808
mHTT CaM bind: disrupts binding of mutant huntingtin to calmodulin. P42858. inhibition, % at 15 µM. AID 1671202. 190,000 tested, 3.6% active. AlphaScreen His-mHTT/GST-CaM binding, luminescence
Large screens that a line does not name were inactive. No stated cut-off is given here; in the data, active means inhibition above about 50%; inactive means the rest.

O=C(Cn1ccc2ccc(N3CCCCC3)nc21)NC1CCCC1	none
O=C(c1ccsc1)N1CC(c2nc(-c3cccc(Cl)c3)no2)C1	none
COc1cc(C)c(C)cc1S(=O)(=O)N1CCc2ccccc2C1	none
Cc1cc(NS(=O)(=O)c2ccc(NC(=O)C3C(C=C(Cl)Cl)C3(C)C)cc2)nc(C)n1 (centres undefined)	mHTT CaM bind 62
CC(=O)Nc1cccc(NC(=O)CSc2ccccc2)c1	none
Cc1ccccc1C1CCC2(CC1)CCN(CC[C@@H](O)c1ccccc1)C2=O (some centres undefined)	mHTT CaM bind 53
Cc1nc(-c2cccnc2)nc2c1CCC(=O)N2CCN1CCCC1	Pf apPOL block 57.9
O=C(CCCN1C(=O)c2ccccc2C1=O)Nc1cccc([N+](=O)[O-])c1	none
Fc1ccc(N=Cc2ccccc2)cc1	none (no result: mHTT CaM bind)
COc1ccc(-n2nc(C(=O)NCC(=O)O)c3ccccc3c2=O)cc1	none
COc1ccc2c3c(ccc2c1)-c1[nH]c2ccccc2c1CC3	none (no result: Pf apPOL block)
COc1ccccc1CNC(=O)C1(C)Cc2ccccc2C(=O)N1c1ccc(C)cc1 (centres undefined)	none
CCc1ccc(-c2ccc(OC(=O)c3c(Br)cc(C(F)(F)F)cc3[N+](=O)[O-])cc2)cc1	none (no result: mHTT CaM bind)
Cc1c(C(=O)N2CCN(C)CC2)c(C2CC2)nn1-c1ccc(Cl)c(Cl)c1	mHTT CaM bind 56.4
CC(=O)Nc1ccccc1/C=C/c1ccc2c(C)cc(C)c(O)c2n1	none
Cc1nc2ncccn2c1-c1csc(Nc2ccccc2)n1	mHTT CaM bind 97
Cc1cccc(S(=O)(=O)NCCC2CCN(C(=O)c3ccc(F)cc3)CC2)c1	none
Cn1c(N2CCC(C(=O)Nc3ccc4c(c3)OCCO4)CC2)cc(=O)n(C)c1=O	mHTT CaM bind 57
CCCCC[C@H](C)N1C[C@H](COCc2ccccc2)Oc2cc(N3CC[C@@H](O)C3)ccc2S1(=O)=O	mHTT CaM bind 92
O=C(c1ccc(SCc2cccnc2)c([N+](=O)[O-])c1)N1CCCC1	none
CCOC1=CC(=Cc2c(N)n3nc(COc4ccccc4)sc3nc2=O)C=CC1=O	none
O=C1c2cccnc2C(=O)N1c1ccc(Cc2ccc(N3C(=O)c4cccnc4C3=O)cc2)cc1	mHTT CaM bind 80.0
COCCn1cc2c3c(cccc31)CN(C(=O)COc1ccc(F)cc1)CC2	mHTT CaM bind 56
Cc1ccc(CC(=O)N2CCc3c(c(COCc4ccccc4F)nn3C)C2)cc1	none
Cc1cc(NS(=O)(=O)c2ccc(Nc3nc(-c4c(C)nc5ncccn45)cs3)cc2)no1	none
Cc1ccc(C)c(NC(=O)C2CC(=O)N(CCc3c[nH]c4ccc(Cl)cc34)C2)c1 (centres undefined)	mHTT CaM bind 67
COc1cc(C(c2c(C)[nH][nH]c2=O)c2c(C)[nH][nH]c2=O)ccc1O	none
COc1cc(/C=C2\C(=O)NN(c3ccc(Cl)c(Cl)c3)C2=O)ccc1O	none
Cc1cc(N2CCN(C)CC2)nc2ccc(NC(=O)/C=C/c3cccc(Cl)c3)cc12	mHTT CaM bind 94
COc1cccc(/C=C2/C(=O)N(c3cccc(Cl)c3)N=C2C)c1	mHTT CaM bind 96.0
Fc1ccc(-c2nc3ccccc3[nH]2)cc1	none
Cc1nc(C)c(-c2nnc(NC(=O)C3CC(=O)N(c4ccc(F)cc4)C3)o2)s1 (centres undefined)	mHTT CaM bind 96.8
Cc1nc2c(C(=O)NC3CCCC3)cnn2c(C)c1Cc1cccc(Br)c1	none
O=c1cc2oc3cc(O)c(O)cc3c(-c3ccccc3)c-2cc1O	mHTT CaM bind 69.0
Cn1nc(COCc2ccccc2)c2c1CCN(C(=O)COc1ccccc1)C2	none
COc1ccc(S(=O)(=O)N=C2C=CC(=O)c3ccccc32)cc1	mHTT CaM bind 98.0
Cc1ccc(C(=O)Nc2ccc3c(N4CCOCC4)ncnc3c2)cc1	none
C=C1CCN([C@@H](CC(C)C)C(=O)Nc2ccc(OC)cc2)S(=O)(=O)c2ccccc21	none
COc1nn(CC(=O)Nc2sc3c(c2C#N)CCC3)cc1[N+](=O)[O-]	none
COC(=O)c1cc(Nc2ccc(OC)cc2OC)c2ccccc2n1	none
CC(=O)N1CCN(CC(=O)N2N=C(c3ccccc3)CC2c2ccccc2)CC1 (centres undefined)	none
Cc1ccc(-c2nc3ccccn3c2NC(=O)C(C)Cl)cc1 (centres undefined)	none
Cc1cccc(C(=O)NCC2CCCO2)c1 (centres undefined)	none
COc1ccc(OC)c(C2SCCN2S(=O)(=O)c2cc([N+](=O)[O-])c(C)c([N+](=O)[O-])c2)c1 (centres undefined)	none
O=C1C(=O)N(c2cccnc2)C(c2ccccc2[N+](=O)[O-])C1=C(O)c1ccc(Cl)cc1 (centres undefined)	mHTT CaM bind 87.8
